# Values joined by “and” are separate entries in the source; they are usually repeats but may differ in a detail not shown here. Identical values can stand only once. The whole screen tested about 100,000 compounds, of which about 930 (0.93%) were called active. Rule as the data show it: active = inhibition mostly above about 56% (no sharp cut-off); inactive = mostly below about 77%. What follows is part of a selection rich in actives, with near analogues and random picks from the rest. Some compounds were tested as several samples or in several runs, with calls that do not always agree.
# Biological target: Salicylate synthase (Mycobacterium tuberculosis (strain CDC 1551 / Oshkosh)) (UniProt P9WFX0)
# Assay: inhibitors of M. tuberculosis MbtI – biochemical, fluorescence intensity, primary screen (AID 493033)
# Settings: purified MbtI enzyme, fluorescence intensity read-out, stronger effect = higher value, concentration not given here
# Salicylate synthase (Mycobacterium tuberculosis (strain CDC 1551 / Oshkosh)), sequence (P9WFX0 whole entry, looked up): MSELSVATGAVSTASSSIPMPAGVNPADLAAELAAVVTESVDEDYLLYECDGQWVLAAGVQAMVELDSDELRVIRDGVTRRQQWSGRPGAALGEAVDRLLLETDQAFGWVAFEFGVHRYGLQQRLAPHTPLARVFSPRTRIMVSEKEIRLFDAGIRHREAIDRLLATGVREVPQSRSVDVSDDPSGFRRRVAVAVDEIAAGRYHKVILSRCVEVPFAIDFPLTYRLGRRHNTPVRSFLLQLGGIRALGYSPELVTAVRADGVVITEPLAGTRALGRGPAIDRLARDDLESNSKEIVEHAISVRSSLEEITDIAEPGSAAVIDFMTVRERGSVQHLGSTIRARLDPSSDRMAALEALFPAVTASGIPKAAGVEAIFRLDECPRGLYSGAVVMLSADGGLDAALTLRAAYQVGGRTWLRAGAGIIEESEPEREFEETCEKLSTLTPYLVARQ
row,Compound,inhibition
1,COc1ccccc1Nc1nc2c(S(=O)(=O)c3c(C)cc(C)cc3C)nnn2c2ccccc12,3.35% (inactive)
2,CCOC(=O)c1c(N)sc2c1CC(C)(C)OC2,64.8% (inactive)
3,CCc1nc(NCCO)c(C#N)c2c1CCCC2,-125% (inactive)
4,Cc1ccc(Sc2c(C)[nH]n(-c3ccccc3)c2=O)cc1,-4.4% (inactive)
5,Cc1onc(-c2ccccc2)c1C(=O)Nc1cccc(C(F)(F)F)c1,-4.15% (inactive)
6,CSc1cc(-c2ccc(F)cc2)nn1S(=O)(=O)c1cccc(C(F)(F)F)c1,-4.6% (inactive)
7,N/C(COc1ccccc1)=N\O,-4.9% (inactive)
8,CC(C)(C)c1nc(=S)[nH][nH]1,59.2% (active)
9,CCn1c(C(C)C)n[nH]c1=S,2.75% (inactive)
10,COc1cc2c(cc1OC)C(c1cc3cc4c(cc3[nH]c1=O)OCO4)N(C(=O)C1CCC1)CC2 (stereo unspecified),87.5% (inactive)
11,S=C(c1ccc(-c2ccccc2)o1)N1CCCCC1,102% (active)
12,Oc1c(C(c2cccnc2)N2CCOCC2)ccc2cccnc12 (stereo unspecified),91.7% (active)
13,O=C(O)CN1C(=O)/C(=C2/OC(=O)c3ccccc32)SC1=S,13.1% (inactive)
14,CC1CC(=O)Nc2ccccc2N1C(=O)CSc1ccccn1 (stereo unspecified),-3.2% (inactive)
15,N#CCCn1cnc2ccccc21,-6.55% (inactive)
16,Cc1ccccc1NC(=O)CSC(=O)c1ccccc1,75% (active)
17,O=C1C=CC(=O)N1Cc1ccc(Cl)cc1,71.7% (active)
18,Cc1[nH]c(=O)[nH]c(=O)c1NC(=O)CSc1nc2c(C)cccc2cc1C#N,-1.15% (inactive)
19,COc1cc(C#N)ccc1Oc1nc(CN2CCOCC2)nc2scc(-c3cccs3)c12,18.1% (inactive)
20,O=C(O)CCCN1C(=O)/C(=C2\SC(=S)N(CCCC(=O)O)C2=O)SC1=S,88.5% (active)
21,CCOC(=O)c1c(-n2cnnn2)sc(C)c1C,"589% [above what the read-out allows, likely interference] (inactive)"
22,COC(=O)c1ccc(CSCC(=O)Nc2ccc(C)c(C)c2)o1,-3.9% (inactive)

row,Compound,inhibition
1,Cn1cccc1/C=C1\C(=O)NC(=S)N(c2ccccc2)C1=O,18.1% (inactive)
2,N#C/C(=C\c1cc2ccccc2nc1N1CCOCC1)C(=O)Nc1ccc2c(c1)OCCO2,12% (inactive)
3,COc1cccc(C(=O)Nc2ccccc2C#N)c1OC,-17.5% (inactive)
4,CCCCS(=O)(=O)N(O)c1ccc(Cl)cc1,84.8% (active)
5,CC(OC(=O)c1ccccc1NS(=O)(=O)c1ccc2[nH]c(=O)[nH]c2c1)C(=O)N1CCCCC1 (stereo unspecified),-42.9% (inactive)
6,CC(=O)NC(c1ccccc1)c1ccc2cccnc2c1O (stereo unspecified),-4.35% (inactive)
7,O=C(CSc1nnc(-c2ccncc2)n1-c1ccccc1)Nc1ccccc1,0.45% (inactive)
8,O=C(CSc1nnc(-c2cccs2)n1-c1ccccc1)OC1CCS(=O)(=O)C1 (stereo unspecified),-45% (inactive)
9,O=C1c2ccccc2C(=O)N1CNc1ccccc1C1CC1,-16.8% (inactive)
10,O=C(CSc1ccc(Cl)cc1)N1CCc2ccccc21,-9.4% (inactive)
11,CC(C)n1nc(C(N)=O)c2ccccc2c1=O,14.1% (inactive)
12,Cc1cc(C)n(CCCN)n1,-3.05% (inactive)
13,CCOc1ccc2[nH]c(=S)sc2c1,81.3% (active)
14,COc1ccc(NC(=S)N2CCCCC2)cc1,-6.7% (inactive)
15,COc1ccc(C#N)cc1,-8.8% (inactive)
16,CCOC(=O)CSc1cc(C)nc(SCC(=O)OCC)n1,7.15% (inactive)
17,CC1=C(C(=O)Nc2cccc(C(F)(F)F)c2)C(c2ccc3c(c2)OCO3)NC(=O)N1 (stereo unspecified),5.1% (inactive)
18,O=C(CSc1ccc2ccccc2c1)N1CCN(C(=O)c2ccco2)CC1,-5.25% (inactive)
19,CC(C)(C)c1ccc(CSc2nc3c(c(=O)[nH]2)CCC3)cc1,81.7% (active)
20,c1ccc(C(N2CCOCC2)N2CCOCC2)cc1,-2.5% (inactive)
21,COCCCn1cc(C(=O)c2cc(F)ccc2O)cc(C#N)c1=O,0.95% (inactive)
22,Oc1cc2c(cc1O)CN(C(=S)NCCc1ccc(Cl)cc1)CCC2,100% (active)

row,Compound,inhibition
1,COc1ccc(Cc2nnc(SCC(=O)Nc3ccc(S(=O)(=O)N4CCCCCC4)cc3)o2)cc1,-15.5% (inactive)
2,N#Cc1ccc(NC(=O)CSc2ncn[nH]2)cc1,15.7% (inactive)
3,N#Cc1c(-c2c(O)[nH]c3ccccc23)c2c(-c3ccncc3)[nH]nc2oc1=N,-1.15% (inactive)
4,Cc1cccc(NC(=O)CCn2c(=O)oc3ccccc32)c1,3% (inactive)
5,C=C(C)CNC(=S)NN,98.5% (active)
6,c1ccc(OCc2nc(-c3ccccn3)n[nH]2)cc1,4.2% (inactive)
7,O=C1CN(C(=O)C2COc3ccccc3O2)c2ccccc2N1 (stereo unspecified),-23.2% (inactive)
8,COC(=O)c1cccc(Cn2nc(C)c(Cl)c2C)c1,-1.2% (inactive)
9,Nn1c(SCC(=O)Nc2ccc(S(=O)(=O)N3CCCC3)cc2)nnc1-c1ccccc1,87.7% (active)
10,CCCc1cc(=O)[nH]c(SCc2ccc(C#N)cc2)n1,-3.9% (inactive)
11,COc1ccc(-c2nc(CS(=O)(=O)c3ccc(F)cc3)no2)cc1OC,-17% (inactive)
12,O=C(O)C1=Cc2sc3c(c2CS1)CCCC3,95.4% (inactive)
13,COc1ccccc1C(=O)CSc1cccc[n+]1[O-],-9.25% (inactive)
14,O=C(O)CCCN1C(=O)c2ccccc2Sc2ncccc21,4.25% (inactive)
15,O=C(CNCCCN1CCOCC1)Nc1cccc(C(F)(F)F)c1,14.8% (inactive)
16,Cc1cc(N2CCN(c3ccccc3)CC2)n2c(nc3ccccc32)c1C#N,4.55% (inactive)
17,Cn1ncc2c(NCc3cccnc3)ncnc21,0.9% (inactive)
18,COc1ccc(-c2nc3sc(-c4ccc(OC)cc4)nc3s2)cc1,84.3% (active)
19,Cc1ccc(NC(=O)CN2C(=O)OC(C)(C)C2(C)O)cc1 (stereo unspecified),-10% (inactive)
20,c1ccc(Nc2nncs2)cc1,12.9% (inactive)
21,Cc1cc2ncn(-c3ccc(S(=O)(=O)N4CCCC4)cn3)c2cc1C,35.2% (inactive)
22,COC(=O)c1cccc(NC(=O)CCCN2C(=O)c3ccccc3C2=O)c1,-11.5% (inactive)

row,Compound,inhibition
1,Cc1csc(NC(=O)C2CCC(CNS(=O)(=O)c3cccc4nsnc34)CC2)n1 (stereo unspecified),-0.3% (inactive)
2,S=c1[nH]nc(COc2ccccc2)o1,64% (active) and 19.4% (inactive)
3,S=c1[nH]nc(-c2ccncc2)n1/N=C/c1cccnc1,-6.8% (inactive) and -8.55% (inactive)
4,CC(NC(=O)c1ccccc1NC(=O)c1ccco1)C(=O)NN(c1ccccc1)c1ccccc1 (stereo unspecified),31.5% (inactive)
5,CC1(C)Oc2ccccc2C2CC(c3ccccc3)=NN21 (stereo unspecified),10.8% (inactive)
6,COCCn1cnc2ccccc21,-7.65% (inactive)
7,N=C1N=C(N)C(Cc2ccccc2)S1 (stereo unspecified),84.2% (active)
8,O=C(CSc1nnc2n1CCCCC2)N(Cc1cccs1)c1ccc2c(c1)OCCO2,-10.9% (inactive)
9,COc1ccc(OC)c(NC(=O)CCN2CCC(C)CC2)c1,-19.2% (inactive)
10,COCCNc1oc(COc2ccc(Br)cc2)nc1C#N,-15% (inactive)
11,O=C(CS(=O)(=O)c1ccccc1)Nc1ccccc1O,-1.55% (inactive)
12,CCn1c(O)c(/C=N/N=C2/C(=O)N(C)c3ccccc32)c(=O)n(CC)c1=S,7.05% (inactive)
13,O=c1cc(CN2CCN(Cc3ccccc3)CC2)nc2sccn12,12% (inactive)
14,COc1ccc(Cc2n[nH]c(=S)n2NC(=O)Nc2ccc(C)cc2)cc1,92.9% (active)
15,OC1CCN(C(=S)Nc2ccccc2)CC1,-8.65% (inactive)
16,O=C(c1ccco1)N1CCCCCCC1,-14.8% (inactive)
17,CNC(=O)c1cc2c(n(-c3ccccc3)c1=O)CC(C)(C)CC2=O,72.9% (inactive)
18,O=C(NCC1CCN(c2ccc(S(=O)(=O)N3CCOCC3)cc2)CC1)Nc1cccc(F)c1,-7.4% (inactive)
19,CC(C)n1c(-c2ccncc2)n[nH]c1=S,93.6% (active)
20,C/C(=N/NC(=O)CCc1ccccc1)C1CC1,-4.85% (inactive)
21,CCCn1c(SC(C(=O)NC(=O)NC)c2ccccc2)n[nH]c1=O (stereo unspecified),-3.85% (inactive)
22,CC(C)Cn1nccc1N,-12% (inactive)

row,Compound,inhibition
1,CC(C)(C)CNC(=S)NN,-14.9% (inactive)
2,S=c1[nH]nc(Nc2ccccc2)s1,99.7% (active)
3,COc1ccc(-n2c(SCC(=O)c3ccc4c(c3)NC(=O)CO4)nc3ccccc3c2=O)cc1OC,-1.55% (inactive)
4,O=C(NC1=NCCS1)c1ccccn1,-4.65% (inactive)
5,CCS(=O)(=O)Nc1ccc(Cl)cn1,89.8% (inactive)
6,COc1ccc(OCCCC(=O)NNc2ccccc2)cc1,-1.15% (inactive)
7,CC1CCCCC1NC(=O)COc1ccc(C#N)cc1 (stereo unspecified),-7.1% (inactive)
8,CCCCN=Cc1c(O)n(-c2ccc(Cl)cc2)c(=O)[nH]c1=O,21.5% (inactive)
9,CCOC(=O)c1oc2ccccc2c1CN1c2cccc3cccc(c23)S1(=O)=O,-5.65% (inactive)
10,CCN1CCN(CCCNC(=S)Nc2ccc3nc(N4CCN(CC)CC4)cc(C)c3c2)CC1,35.8% (inactive)
11,Fc1ccc(NC(=S)N2CCN=C2Nc2ccc(F)cc2)cc1,72.3% (active)
12,CC1=C(C(=O)OC2CCCC2)C(c2cc3c(cc2Cl)OCO3)C2=C(CCCC2=O)N1 (stereo unspecified),116% (inactive)
13,NC1=NC(=O)C(Cc2cccc(Cl)c2)S1 (stereo unspecified),0.55% (inactive)
14,O=C(OCCCn1c(=O)[nH]c2ccccc21)c1ccc(S(=O)(=O)N2CCOCC2)cc1,-5% (inactive)
15,Cc1nn2c(=O)/c(=C/c3ccccc3)sc2nc1=O,-1.65% (inactive)
16,CCCCn1c2c(c(=O)n(C)c1=O)C(c1ccc(OC)cc1)C1=C(CCCC1=O)N2 (stereo unspecified),-21% (inactive)
17,CCN(CC)c1ccc(-n2nc3cc(C)c(NC(C)=O)cc3n2)cc1,88.6% (inactive)
18,Cc1ccc(NC(=S)Nc2ccc(C)cc2)cc1,56.7% (active)

# Reference: PubChem BioAssay AID493033 (ICCB-Longwood Screening Facility, Harvard Medical School, 2011)
